Measurements published in PubChem BioAssay (Tox21).
Inconclusive results are not listed. Entries that show only a call come without a potency. Values without a mark were called inactive. Active and inactive are the calls of the source. The call rests on the fitted dose curve; in most records, active means well fitted cell-killing curve with a large enough effect in the repeat runs; inconclusive means weak or mixed curves, or effect the other way; inactive means no such curve, though single readings can be large or run the other way.

test: qHTS assay to identify small molecule antagonists of the progesterone receptor (PR) signaling pathway - cell viability counter screen (AID 1346798); conditions: PR-UAS-bla HEK293T viability, CellTiter-Glo luminescence, 16 h; series mostly up to 92.4 µM; further: nearly all actives have a fitted effect of over 50% in size
Text: National Center for Advancing Translational Sciences [NCATS]
NIH Chemical Genomics Center [NCGC]
U.S. Environmental Protection Agency [EPA]
National Institutes of Environmental Health Sciences [NIEHS]
National Toxicology Program [NTP]
U.S. Food and Drug Administration [FDA]
Progesterone receptor (PR), a nuclear hormone receptor, plays an important role in development, metabolic homeostasis and reproduction. It is activated by the steroid hormone progesterone. Endocrine disrupting chemicals (EDCs) and their interactions with steroid hormone receptors like PR causes disruption of normal endocrine function. To identify the compounds that inhibit PR signaling, a PR-UAS-bla GripTite cell line i.e. PR-UAS-bla HEK293T (Invitrogen, Carlsbad, CA, USA) containing a beta-lactamase reporter gene under the control of an UAS response element was used to screen Tox21 10K compound library. The cytotoxicity of the Tox21 compound library against the PR-bla cell line was tested in parallel by measuring the cell viability using CellTiter-Glo assay in the same wells.
Tox21 Assay Protocol Summary:
PR-UAS-bla HEK293T cells were dispensed at 3,000 cells/4 uL of assay medium containing 2% charcoal stripped FBS per well into black wall/clear-bottom 1536-well plates using a Multidrop Combi (ThermoFisher Scientific, Waltham, MA) dispenser. After the assay plates were incubated at a 37C and 5% CO2 for 4 hr, 23 nL of compounds dissolved in DMSO, positive controls or DMSO only was transferred to the assay plate by a Pintool station (Kalypsys, San Diego, CA), followed by addition of 1 uL of R5020 in assay medium using a Flying Reagent Dispenser (FRD, Aurora Discovery, San Diego, CA). The plates were incubated at 37C and 5% CO2 for 16 hr. Then 1 uL of LiveBLAzer B/G FRET substrate was added using a Flying Reagent Dispenser, the plates were incubated at room temperature for 2 hours, and fluorescence intensity was measured by an Envision plate reader (PerkinElmer, Shelton, CT). For cell viability readout that measures cytotoxicity, 4 uL/well of CellTiter-Glo reagent was added into the assay plates using a FRD. After 30 min incubation at room temperature, the luminescence intensity in the plates was measured using a ViewLux (PerkinElmer) plate reader.
Potency means the concentration at half of the fitted maximal effect.

Structure (SMILES)	Potency	activity change, negative = cytotoxicity
C#CCOC(=O)/C=C(C)/C=C/CC(C)CCCC(C)C (stereo not given)	inactive	–
CCOC(=O)C(Cl)Cc1cc(-n2nc(C)n(C(F)F)c2=O)c(F)cc1Cl (stereo not given)	inactive	–
CC(C)C(C)(N)C#N (stereo not given)	inactive	–
CC(C)[N+](C)(CCC(C(N)=O)(c1ccccc1)c1ccccc1)C(C)C	inactive	–
CCC(C)C(C)(COC(N)=O)COC(N)=O (stereo not given)	inactive	–
O=C(O)C(Cl)Br (stereo not given)	inactive	–
CC(C)(C)NC[C@H](O)c1ccc(O)cc1Cl	inactive	–
CCNP(=S)(OC)O/C(C)=C/C(=O)OC(C)C (stereo not given)	inactive	–
CC(C)N(Cc1ccccc1)C(=O)C(C)(C)C	inactive	–
O=C(CCl)NCO	inactive	–
Cc1ccc2cc(C)ccc2c1	inactive	–
C=CC(=O)OCCN(C)C	inactive	–
C(COCC1CO1)OCC1CO1 (stereo not given)	inactive	–
CC(O)CCl (stereo not given)	inactive	–
C=C(Cl)CCl	inactive	–
CC[C@@H](CO)NC(=O)[C@@H]1C=C2c3cccc4c3c(cn4C)C[C@H]2N(C)C1	inactive	–
CON(C)C(=O)Nc1ccc(Br)cc1	inactive	–
N=C(N)[Se]	inactive	–
C=CCN1CC[C@]23CCCC[C@H]2[C@H]1Cc1ccc(O)cc13	inactive	–
CCC1(c2ccccc2)CCC(=O)NC1=O (stereo not given)	inactive	–

Structure (SMILES)	Potency	activity change, negative = cytotoxicity
CCN(CC)C1CCCCC1	inactive	–
CCCC[N+](=O)[O-]	inactive	–
CCCOc1nn(C(=O)NS(=O)(=O)c2ccccc2C(=O)OC)c(=O)n1C	inactive	–
CN=CNc1ccc(C)cc1C	inactive	–
COC(=O)c1ccc(CBr)cc1	inactive	–
O=c1[nH]c2ccccc2o1	inactive	–
C=C1CC[C@@]2(O)[C@H]3Cc4ccc(O)c5c4[C@@]2(CCN3CC2CC2)[C@H]1O5	2980 nM (active)	–
Brc1c(Br)c(Br)c(Br)c(Br)c1Br	–	-1.74% [at 8.39 µM]
O=c1[nH]oc2c1CCNC2	inactive	–
ClC(Cl)(Cl)Cl	inactive	–
CCC(CC)(CNC(=O)CCCO)c1cccc(OC)c1	inactive	–
CN1COCN(Cc2cnc(Cl)s2)/C1=N\[N+](=O)[O-]	inactive	–
COc1ccc(C=O)cc1O	inactive	–
ClCC1CO1 (stereo not given)	inactive	–
Oc1ccc(Cc2ccc(O)cc2)cc1	inactive	–
Cc1ccc(Cl)c(O)c1	inactive	–
C=CCc1cc(OC)c2c(c1)OCO2	inactive	–
C#CC(C)(C)O	inactive	–
C/C(=N\NC(=O)Nc1cc(F)cc(F)c1)c1ncccc1C(=O)O	inactive	–
CCOP(=O)(CN(CCO)CCO)OCC	inactive	–
